# Assay outcomes (PubChem)
# Hits are enriched below; roughly 0.51% of the tested compounds scored in any of these assays.
# AddAB inh: less growth of phage-infected E. coli with AddAB | E. coli expressing H. pylori AddAB, absorbance growth | inhibition, % at 11.9 µM | actives 0.29% (n = 330,000) | AID 435030; in the data active = inhibition above about 12%;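 also: 0% = vehicle wells of infected cells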
# Tat transport: inhibitors of E. coli Tat protein transport; inhibition, % at 10 µM; actives 0.036% (n = 340,000); E. coli MC4100 TorA-mCherry Tat export, fluorescence;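 active = mean replicate inhibition at least 50% and at least half of replicates individually reaching 50%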;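 also: exported cargo escapes ClpAP degradation while cytoplasmic cargo is degraded and loses fluorescence; 0% = median of neutral control wells and 100% = median of NaSCN control wells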
# phage Ecoli inh: E. coli growth loss with phage present; growth absorbance; inhibition, % at 11.9 µM; actives 0.26% (n = 360,000); AID 651602; in the data active = inhibition above about 11%
# E coli growth-1: E. coli growth inhibition; Escherichia coli growth, OD600, 23 h; hits give low values; actives 0.21% (n = 330,000); OD600 absorbance (no concentration beside the values); AID 1053175;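 active = OD600 absorbance below the run mean of sample wells minus 3.6 SD, in any replicate, cut at about 0.56 in these data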
# E coli growth-2: bacterial growth inhibition, counter-screen for AddAB inhibitors. E. coli V3065 growth, OD600 absorbance, 18 h. actives 0.27% (n = 330,000). inhibition, % at 11.9 µM;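 active = inhibition above the campaign's mean inhibition across all tested compounds plus 3 SD, cut at about 9.9% in these data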;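 also: uninfected addAB+ strain grown without phage in ampicillin broth; 0% = DMSO wells and 100% = ciprofloxacin 0.95 µg/ml wells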
# AddAB conf: confirmation screen: growth loss of phage-infected E. coli expressing H. pylori AddAB; shares compounds with AddAB inh; E. coli V3065 expressing H. pylori AddAB, T4 phage, OD; T4 phage with gene 2 nonsense mutations; inhibition, % at 11.9 µM; actives 64% (n = 880); AID 488942;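 active = mean inhibition above a set limit taken from the earlier primary screen, cut at about 13% in these data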;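 also: higher means less bacterial growth since AddAB block lets phage replicate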
# RecBCD counter: AddAB counter-screen: growth loss of RecBCD+ E. coli infected with mutant T4 phage. inhibition, % at 11.9 µM. E. coli V66 + mutant T4 phage, OD growth. shares compounds with AddAB inh. actives 73% (n = 880);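 active = mean inhibition above the mean of solvent-only control wells plus 3 SD, cut at about 4% in these data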;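 also: optical density read after an 18 h incubation at 37 °C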
# bact viab count: counter-screen for AddAB inhibitors: inhibitors of bacterial viability; shares compounds with AddAB inh; absorbance (AddAB counterscreen); inhibition, % at 11.9 µM; actives 35% (n = 880); AID 488956; in the data active = inhibition above about 25%
# An asterisk follows results filed as active; x = no result given.
SMILES,AddAB inh,Tat transport,phage Ecoli inh,E coli growth-1,E coli growth-2,AddAB conf,RecBCD counter,bact viab count
CC(Nc1c([N+](=O)[O-])c(=O)oc2ccccc12)C(Cl)c1ccccc1 (stereo not given),-2,-6,3,0.73,2,x,x,x
CCCC(=O)NC(c1ccccc1Cl)c1ccc2cccnc2c1O (stereo not given),34*,2,26*,x,35*,29*,27*,26*
CCCNC(=O)Cn1c(=O)oc2cc(S(=O)(=O)N3CCCC3)ccc21,55*,0,-2,0.76,37*,-2,-1,-4
O=C(CN1C(=O)S/C(=C\c2ccc(Cl)cc2)C1=O)NNC(=O)c1ccccc1O,16*,-3,9,0.68,6,9,5.5*,9
O=C(NCc1cccnc1)c1ccc([N+](=O)[O-])o1,17*,-7,17*,0.5*,13*,71*,7.9*,18
CCn1cc(SCC(=O)NCc2ccc3c(c2)OCO3)c2ccccc21,-1,-18,3,0.7,1,x,x,x
Cc1nc2ccc(N)cc2c(=O)n1Cc1ccc(Cl)cc1,2,15,4,0.69,-1,x,x,x
Cc1ccc(C(C)C)c(OCc2ccc(C(=O)NN=Cc3ccc(O)cc3O)cc2)c1,x,x,x,0.68,x,x,x,x
CCCc1[nH]nc2c1C1(C(=O)N(CC)c3ccccc31)C(C#N)=C(N)O2 (stereo not given),17*,-5,x,0.7,26*,-4,-1,-4
O=C(O)CC(Cc1ccc(Cl)cc1)C(=O)Nc1ccc([N+](=O)[O-])cc1 (stereo not given),2,5,4,0.69,0,x,x,x
O=C(CN1CCCc2ccccc21)N/N=C/c1c(O)ccc2ccccc12,15*,-6,8,x,11*,2,5.3*,0
COc1cc(C=NNC(=O)C(=O)NCC2CCCO2)ccc1O (stereo not given),x,x,x,0.66,x,x,x,x
COc1cc(OC)c(OC)cc1/C=N/NC(=O)c1cc(-c2cccn2C)n[nH]1,0,5,3,x,-2,x,x,x
O=C1c2cccc3c([N+](=O)[O-])ccc(c23)C(=O)N1O,35*,81*,44*,x,50*,86*,74*,81*
COc1ccccc1NC(=O)CN(Cc1ccco1)C(=O)c1ccc(=O)[nH]c1,0,-3,2,0.69,-1,x,x,x
CCCCC(=O)O[C@H]1CC[C@H]2[C@@H]3CCc4cc(O)ccc4[C@H]3CC[C@]12C,97*,3,4,x,-1,3,0,-1
CC(C)=CCC[C@](C)(O)C1CC[C@]2(C)C1C(O)CC1[C@@]3(C)CCC(O)C(C)(C)C3C(OC3OC(CO)C(O)C(O)C3OC3OC(C)C(O)C(O)C3O)C[C@]12C (stereo not given in full),x,x,x,0.71,x,x,x,x
Cc1cc(C(F)(F)F)n2ncc(C(=O)O)c2n1,17*,-4,4,0.76,6,-2,1,0
Cn1c(-c2ccccc2)cc(=O)cc1-c1ccccc1,x,x,2,x,x,x,x,x
O=C(NCc1ccco1)c1ccc([N+](=O)[O-])o1,35*,-2,8,x,9,76*,6.6*,15
Cc1[nH]n(-c2ccccc2)c(=O)c1C(=O)c1ccc(Cl)cc1,97*,-1,0,0.68,96*,0,-2,-6
Cn1cnc([N+](=O)[O-])c1Sc1ncnc2nc[nH]c12,2,-2,2,0.7,1,x,x,x
COCC=CC1=CC2=CC(=O)C(C)(OC(=O)c3cnc4ccccc4n3)C(=O)C2=CN1C(CO)CO (stereo not given),x,x,x,0.64,x,x,x,x
CCOC(=O)N1CCN(c2cc(=O)n(-c3ccc(C)cc3)c(=O)[nH]2)CC1,97*,3,2,0.79,22*,-2,0,-3
CCN1CCN(C(=O)N(c2ccccc2)c2ccccc2)CC1,-4,1,2,0.69,-2,x,x,x
O=C(NN=Cc1ccc([N+](=O)[O-])s1)c1ccccc1Br,x,x,x,0.68,x,x,x,x
CNN=C(Cc1nc2ccccc2[nH]1)c1ccc([N+](=O)[O-])cc1,x,x,x,0.72,x,x,x,x
CCc1ccc(NC(=O)CSc2ccc(-c3ccccn3)nn2)cc1,13*,-13,10,0.64,15*,9,9.3*,8
